Consider ten compounds from PubChem BioAssay (NCATS).

“And” between values parts separate entries of the source, which are not always exact repeats. Identical values can stand only once. Records with an inconclusive call do not appear. The source holds several records for some structures; these can differ, active in one and inactive in another. Unmarked numbers belong to inactive results. The source made the active and inactive calls. The call rests on the fitted dose curve; in most records, active means well fitted inhibition curve with a large enough effect; inconclusive means small, poorly fitted or top-dose-only effect; inactive means flat fitted curve, though single readings scatter.

Test [1] relates to KB-3-1. Description: Cytotoxic Profiling of Annotated Libraries Using Quantitative High-Throughput Screening (AID 1296008). On max response: on the % scale 0 is the no-effect control and ±100 the full control effect. To be noted: Five cell lines viability, CellTiter-Glo ATP luminescence, 48-72 h; max response: stronger effect = lower value. Summed up: (§1)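 Compounds were pin-transferred onto cells and incubated 48 or 72 hr at 37 degree Celsius, 95% humidity. CellTiter-Glo was added, plates sat 10 min at room temperature, then ATP-coupled luminescence was imaged as the viability read-out.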
For orientation: ATP-based viability assays read luminescence as a measure of living cells.

The test system of test [2] is MCC-13. Description: qHTS assay to identify novel small-molecules to repurpose for Merkel cell carcinoma treatment (AID 1296009). To be noted: MCC and control cell lines, CellTiter-Glo viability, 72 h; series mostly up to 46 µM. Summed up: (§2)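 Viability readout: ATP luminescence (CellTiter-Glo) after 72 hr drug exposure at 37 degree celsius. Dose-response format was 8 points for NPC and 11 points for MIPE; data normalized to in-plate controls.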

Test [3] deals with MCC-26. The description is as above. To be noted: MCC and control cell lines, CellTiter-Glo viability, 72 h; series mostly up to 46 µM. Summed up: as §2
Test [4] concerns MKL-2. The test is described as above. To be noted: MCC and control cell lines, CellTiter-Glo viability, 72 h; series mostly up to 46 µM. Summed up: as §2
The test system of test [5] is UISO. The description is as above. To be noted: MCC and control cell lines, CellTiter-Glo viability, 72 h; series mostly up to 46 µM. Summed up: as §2
The subject of test [6] is WaGa. The description is as above. To be noted: MCC and control cell lines, CellTiter-Glo viability, 72 h; series mostly up to 46 µM. Summed up: as §2
Test [7] has as its system PC49. Description: qHTS profiling for inhibitors of Plasmodium falciparum proliferation (AID 504749). To be noted: P. falciparum in erythrocytes, SYBR Green DNA, 72 h; series mostly up to 28.7 µM. Summed up: (§3)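 Quantitative HTS: compounds pinned into medium, infected erythrocytes added (0.3% parasitemia, 2.5% hematocrit), 72 h culture at 37 C under 5% CO2. Saponin/Triton lysis with SYBR Green I, overnight RT, then fluorescence read.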
(In general: qHTS replaces the single test concentration by a dilution series.)

The subject of test [8] is SC27B. Described as above. To be noted: P. falciparum in erythrocytes, SYBR Green DNA, 72 h; series mostly up to 28.7 µM. Summed up: as §3
The test system of test [9] is TAB109. Described as above. To be noted: P. falciparum in erythrocytes, SYBR Green DNA, 72 h; series mostly up to 28.7 µM. Summed up: as §3
The test system of test [10] is TAB113. Described as above. To be noted: P. falciparum in erythrocytes, SYBR Green DNA, 72 h; series mostly up to 28.7 µM. Summed up:
as §3

Test [11] deals with TAB165. The test is described as above. To be noted: P. falciparum in erythrocytes, SYBR Green DNA, 72 h; series mostly up to 28.7 µM. Summed up:
as §3

The subject of test [12] is W2. Described as above. To be noted: P. falciparum in erythrocytes, SYBR Green DNA, 72 h; series mostly up to 28.7 µM. Summed up: as §3
For test [13], the system named is CRL-7250. Description: Cytotoxic Profiling of Annotated Libraries Using Quantitative High-Throughput Screening (AID 1296008). On max response: on the % scale 0 is the no-effect control and ±100 the full control effect. To be noted: Five cell lines viability, CellTiter-Glo ATP luminescence, 48-72 h; max response: stronger effect = lower value. Summed up:
as §1

In test [14] the test system is HaCat. Described as above. To be noted: Five cell lines viability, CellTiter-Glo ATP luminescence, 48-72 h; max response: stronger effect = lower value. Summed up: as §1
Test [15] concerns NIH3T3. The test is described as above. To be noted: Five cell lines viability, CellTiter-Glo ATP luminescence, 48-72 h; max response: stronger effect = lower value. Summed up:
as §1

Test [16] deals with MKL-1. Description: qHTS assay to identify novel small-molecules to repurpose for Merkel cell carcinoma treatment (AID 1296009). To be noted: MCC and control cell lines, CellTiter-Glo viability, 72 h; series mostly up to 46 µM. Summed up:
as §2

The subject of test [17] is HEK293. Description: Cytotoxic Profiling of Annotated Libraries Using Quantitative High-Throughput Screening (AID 1296008). On max response: on the % scale 0 is the no-effect control and ±100 the full control effect. To be noted: Five cell lines viability, CellTiter-Glo ATP luminescence, 48-72 h; max response: stronger effect = lower value. Summed up: as §1
Test [18] relates to HEK293T. Description: qHTS assay to identify novel small-molecules to repurpose for Merkel cell carcinoma treatment (AID 1296009). To be noted: MCC and control cell lines, CellTiter-Glo viability, 72 h; at 44.8 µM (top of the series) unless noted. Summed up:
as §2

Test [19] concerns NIH3T3. The test is described as above. To be noted: MCC and control cell lines, CellTiter-Glo viability, 72 h; at 44.8 µM (top of the series) unless noted. Summed up:
as §2

Test [20] relates to HACAT. The test is described as above. To be noted: MCC and control cell lines, CellTiter-Glo viability, 72 h; at 44.8 µM (top of the series) unless noted. Summed up:
as §2
Further: nearly all actives have a fitted effect of over 60% in size.
Potency means the concentration at half of the fitted maximal effect.

As to `O[C@@H](CNC[C@H](O)[C@H]1CCc2cc(F)ccc2O1)[C@@H]1CCc2cc(F)ccc2O1`, the Potency in test [1] is 20.9 µM (active); in test [4], 26.4 µM (active); in [5], 23.7 µM (active). Moreover, the Potency result in [2], in [3] and in [6] was “inactive” in each case.

In the case of `CN(C)c1ccc(C(=C2C=CC(=[N+](C)C)C=C2)c2ccc(N(C)C)cc2)cc1`, the Potency was 1.78 µM (active) in test [7]; 0.501 µM (active) in test [8]; 0.224 µM (active) in test [9]; 0.355 µM (active) in [10]; 0.251 µM (active) in test [11]; 0.12 µM (active) in test [12]. Further, the Potency in [13] is 211 nM (active) and 59 nM (active); in test [14] it was 1.06 µM (active) and 935 nM (active); in [1] it was 7.31 µM (active) and 93.5 nM (active); in test [15], 944 nM (active) and 372 nM (active); in [2], 750 nM (active) and 743 nM (active); in test [16] it was 0.118 µM (active). The Potency in test [4] was 94.4 nM (active) and 11.8 nM (active); in test [5] it was 841 nM (active) and 187 nM (active); in [6] it was 596 nM (active) and 296 nM (active).

For the compound `CC(C)(C#N)c1cc(Cn2cncn2)cc(C(C)(C)C#N)c1`, the Potency entry in test [7], in [8], in [9], in [10], in [11] and in test [12] was “inactive” each time. In addition, the Potency entry in [2], in test [16], in test [4], in test [5] and in test [6] was “inactive” throughout.

Turning to `C[C@@H]1C[C@H]2[C@@H]3CCC4=CC(=O)C=C[C@]4(C)[C@@]3(Cl)[C@@H](O)C[C@]2(C)[C@@]1(OC(=O)c1ccco1)C(=O)CCl`, the max response in test [13] was -41.7%; in [14], -15.9%; in [1] it was 4.51% and 5.24%. Further, the Potency result in [2] and in test [3] was “inactive” throughout. Further, the Potency in test [16] is 16.6 µM (active); in test [4], 29.9 µM (active) and 18.7 µM (active); in test [5] it was 20.9 µM (active); in test [6], 16.6 µM (active).

In the case of `Oc1c(Cl)cc(Cl)c2cccnc12`, the Potency entry in test [7], in test [2] and in test [3] was “inactive” throughout. The Potency was 10 µM (active) in test [11]; 23.7 µM (active) in [15]; 5.31 µM (active) in test [16]; 3.76 µM (active) in [4]; 13.3 µM (active) in [5]; 11.9 µM (active) in [6]. Besides, the max response in test [1] is -16.3%.

As for `OCc1ccc(-c2nn(Cc3ccccc3)c3ccccc23)o1`, the Potency in [17] is 14.8 µM (active); in test [4] it was 18.7 µM (active); in test [5], 11.8 µM (active). Moreover, the outcome in test [1] was inactive. In test [2], the Potency entry is “inactive”.

In the case of `CCCOc1ccc(C(=O)OCCN(CC)CC)cc1N`, the max response in test [13] was -2.34% and -3.98%; in test [14] it was -1.58% and 2.22%; in test [1], -2.47% and 5.78%. The compound was called inactive in test [15], in test [18] and in test [19]. Further, the Potency result in test [2], in test [3], in [16], in test [4], in test [5] and in [6] was “inactive” each time.

On to `CCCCc1oc2ccc(NS(C)(=O)=O)cc2c1C(=O)c1ccc(OCCCN(CCCC)CCCC)cc1`, for which the Potency in test [17] was 11.6 µM (active); in [14], 23.7 µM (active); in test [1], 23.1 µM (active); in test [15], 9.44 µM (active); in test [4], 13.2 µM (active) and 4.73 µM (active). Besides, the Potency entry in test [2] and in [3] was “inactive” in each case.

For the compound `COc1ncnc(NS(=O)(=O)c2ccc(N)cc2)c1OC`, the Potency entry in test [7], in test [8], in test [9], in [10], in test [11] and in [12] was “inactive” each time. Also, the Potency result in test [2], in test [16], in [4], in test [5] and in test [6] was “inactive” each time. Also, the max response in test [14] is -20.7%; in [1], -15% and 8.7%; in test [15], -17.7%. Moreover, the outcome in [14], in [20] and in [18] was inactive. The Potency in test [15] was 16.6 µM (active).

As to `Nc1ccc(S(=O)(=O)Nc2ccccn2)cc1`, the Potency entry in test [7], in test [8], in test [9], in test [10], in test [11] and in test [12] was “inactive” in each case. Besides, the Potency result in [2], in [16], in [4], in test [5] and in test [6] was “inactive” throughout. For the same compound, the call in test [20], in [18] and in test [19] was inactive.
